LANA-H2B inh: blocks KSHV LANA binding to histone H2A/H2B. cell-free LANA-H2A/H2B peptide, fluorescence polarization. inhibition, % (concentration not given with the values). 320,000 tested, 0.6% active. AID 2629; in the data active means inhibition mostly above about 10%, no sharp cut-off; inactive means mostly below about 6.7%
rCAG RNA binder: molecules binding r(CAG) RNA repeats; 370,000 tested, 1.3% active; inhibition, % at 3 µM; r(CAG) RNA repeat, TO-PRO-1 dye displacement fluorescence;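 active means inhibition above the plate cutoff, the mean of all test compounds on that plate plus 3 SD, cut at about 35% in these data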;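 further: 0% = DMSO alone and 100% = 100 µM mitoxantrone as full dye displacement; higher means more dye released from RNA so lower well fluorescence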
ABHD5-PLIN5 inh: ABHD5-PLIN5 protein interaction inhibition; Q00G26+Q8WTS1; Split G. princeps luciferase complementation, luminescence, 4 h; inhibition, % at 4 µM; 360,000 tested, 0.78% active; AID 602281;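 active means inhibition above the mean inhibition across every tested compound plus 3 SD, cut at about 22% in these data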;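 further: 0% = DMSO only wells and the 100% control is not disclosed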
Rtt109 Vps75: blocks Candida albicans Rtt109/Vps75 acetyltransferase activity. Q5AAJ8. purified Rtt109/Vps75, ThioGlo CoA-SH fluorescence, 4 h. inhibition, % at 34.9 µM. 330,000 tested, 0.16% active. AID 540336;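 active means inhibition of at least 50% in every replicate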
ALR inh: inhibitors of human sulfhydryl oxidase ALR; inhibition, % (test concentration not listed); P55789; 290,000 tested, 3.8% active; purified ALR, DTT oxidation, H2O2 HRP-luminol luminescence; AID 485317;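 active means mean replicate inhibition above about 79%, with every replicate also reaching it, limit read from the data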
Target sequence (P55789 whole entry, looked up): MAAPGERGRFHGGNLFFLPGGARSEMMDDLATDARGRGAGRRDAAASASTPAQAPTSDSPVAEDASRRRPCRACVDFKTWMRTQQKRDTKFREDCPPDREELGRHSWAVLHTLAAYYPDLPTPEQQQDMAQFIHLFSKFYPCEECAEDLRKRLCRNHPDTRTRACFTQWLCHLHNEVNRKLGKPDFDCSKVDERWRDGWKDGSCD
PRMT1 inh: blocks human protein arginine methyltransferase 1; Q99873; recombinant PRMT1, activity-based probe fluorescence polarization; inhibition, % at 2.79 µM; 370,000 tested, 1.3% active;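 active means inhibition above about 21% made by adding two undisclosed values, limit read from the data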
rCAG bind conf: r(CAG) RNA repeat binding, confirmation; shares compounds with rCAG RNA binder; TO-PRO-1 dye displacement fluorescence; inhibition, % at 3 µM; 4,300 tested, 70% active; AID 652065;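 active means inhibition above a per-plate cutoff, the mean inhibition of sample wells plus 3 SD, cut at about 35% in these data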;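 further: loss of TO-PRO-1 fluorescence as compound displaces dye from 1x1 AA loop RNA; 0% = DMSO only wells and 100% = 100 µM mitoxantrone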
dCAG dye counter: DNA CAG dye complex inhibition counter-screen; AID 652068; shares compounds with rCAG RNA binder; d(CAG) DNA oligo TO-PRO-1 dye displacement, fluorescence; 4,300 tested, 94% active; inhibition, % at 3 µM;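 active means inhibition above its plate's cutoff, the mean test-well inhibition plus 3 SD, cut at about 4.8% in these data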;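 further: 0% = DNA dye mix with DMSO and 100% = 100 µM mitoxantrone; hits displace the dye from DNA and so lower well fluorescence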
dCAG dye DR: DNA CAG dye complex inhibition, dose response counter-screen | 250 tested, 20% active | IC50, µM | shares compounds with rCAG RNA binder | AID 686960 | DNA CAG/GTC duplex TO-PRO-1 dye displacement fluorescence; in the data active means IC50 below about 10 µM
The depositor's hits bear a star. Rows were chosen to be rich in hits. Some 5.9% of all compounds tested hit in one or more screens of this group.

COc1cc2c(c(OC)c1OC)-c1ccc(SC)c(=O)cc1C(N)CC2 (stereo not drawn) was read as rCAG RNA binder 9, ABHD5-PLIN5 inh 2, Rtt109 Vps75 8 and PRMT1 inh 1.
`CCOc1ccc([C@@H]2CC=C(C(=O)O)[C@H](c3ccc(Cl)cc3)N2S(=O)(=O)c2ccc(C)cc2)cc1` gave LANA-H2B inh -1, rCAG RNA binder 59*, ABHD5-PLIN5 inh 0, Rtt109 Vps75 4, ALR inh 11, PRMT1 inh 2, rCAG bind conf 74* and dCAG dye counter 37*.
Screening COC(=O)[C@]12CCCCC=C1N(Cc1ccc(OC)cc1)C(=O)[C@@H]2CC(=O)N1CCC(c2ccccc2)CC1 returned rCAG RNA binder 8 and PRMT1 inh 3.
Cc1cc(NC(=O)c2ccc(NS(=O)(=O)c3ccc(C)c(C)c3)cc2)no1 was read as rCAG RNA binder 12 and PRMT1 inh 14.
For Cc1ccc(F)c(S(=O)(=O)NC(=O)C2(C)CCN2C(=O)CC(c2ccccc2)c2ccccc2)c1 (stereo not drawn) the results were rCAG RNA binder 49*, ABHD5-PLIN5 inh -3, PRMT1 inh -2, rCAG bind conf 43* and dCAG dye counter 12*.
For O=C(COc1cccc2ccccc12)Nc1cc(Cl)ccc1C(=O)O the results were LANA-H2B inh 1, rCAG RNA binder 75*, ABHD5-PLIN5 inh -7, Rtt109 Vps75 7, ALR inh 5, PRMT1 inh -2, rCAG bind conf 70*, dCAG dye counter 30* and dCAG dye DR inactive.
`CS(=O)(=O)C1=NSC2=NC(=O)/C(=C\c3ccc(OC(=O)c4ccco4)cc3)C(=N)N21` gave LANA-H2B inh 0 and ALR inh 6.
For Cc1ccc(S(=O)(=O)N2[C@@H](c3ccc(Br)cc3)C(C(=O)O)=CC[C@H]2c2ccc(Cl)cc2)cc1 the results were rCAG RNA binder 83*, ABHD5-PLIN5 inh 1, Rtt109 Vps75 3, PRMT1 inh -1, rCAG bind conf 82* and dCAG dye counter 53*.
`CC1=C(C#N)C(=O)NC(=O)/C1=C\c1ccc(-c2ccc(C)cc2[N+](=O)[O-])o1` gave rCAG RNA binder 43*, ABHD5-PLIN5 inh -12, Rtt109 Vps75 5, PRMT1 inh 10, rCAG bind conf 73*, dCAG dye counter 34* and dCAG dye DR 5.1*.
COc1ccc([N+](=O)[O-])cc1NCC(=O)Nc1cc(S(=O)(=O)N2CCCCC2)ccc1C was read as LANA-H2B inh -1, rCAG RNA binder 7, ABHD5-PLIN5 inh 0, Rtt109 Vps75 1 and PRMT1 inh 5.
Cc1ccc(C2=NC(=O)/C(=C/c3cc(O)c(O)c(Br)c3)S2)cc1 was read as rCAG RNA binder 84*, ABHD5-PLIN5 inh 4, Rtt109 Vps75 -2, PRMT1 inh 23*, rCAG bind conf 86* and dCAG dye counter 52*.
For COc1cc(CNCCO)cc(Cl)c1OCc1ccc(Cl)cc1Cl the results were LANA-H2B inh 3, rCAG RNA binder 5, ABHD5-PLIN5 inh 18, Rtt109 Vps75 5, ALR inh -10 and PRMT1 inh 1.
`Cc1c(Br)c(O)c(Br)c2sc(=O)oc12` gave LANA-H2B inh -1, rCAG RNA binder 92*, ABHD5-PLIN5 inh 17, Rtt109 Vps75 inconclusive, ALR inh 34, PRMT1 inh 80*, rCAG bind conf 42*, dCAG dye counter 21* and dCAG dye DR >30.
COC(=O)CSc1nc(N)c(C#N)c(-c2ccco2)c1C#N was read as LANA-H2B inh 2, rCAG RNA binder 14, ABHD5-PLIN5 inh 1, Rtt109 Vps75 -12 and PRMT1 inh 10.

Screening results from PubChem.
